From the supplement of paper PMC12297408
Several values for one entry are separate records, joined by “and”; a condition that tells them apart may be missing. Equal values may be shown once. Where a name gives a salt, the structure may show the parent alone. Unmarked numbers belong to inactive results.

What follows are compounds tested on Plasmodium falciparum NF54/iGP1_RE9H ulg8 stage V gametocytes (assay: gametocyte viability (luciferase signal relative to DMSO control) (% of DMSO control); higher = less gametocytocidal activity, active = 50 or less). Details: concentration: 1 µM; exposure time: 72 h.
Procedure, shortened: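 NF54/iGP1_RE9Hulg8 stage V gametocytes (day 12; ~2.5% gametocytemia, 3% hematocrit) were incubated with compounds at 10 µM or 1 µM final, in one well each, for 72 h at 37 °C in medium with 0.5% Albumax II. Luminescence after D-luciferin addition was read on an IVIS Lumina II. Viability refers to the mean of plate DMSO vehicle wells.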
For `C#Cc1cccc(Nc2ncnc3cc(OCCOC)c(OCCO)cc23)c1` [OSI-420 (Desmethyl Erlotinib)], the gametocyte viability was 92.8. `Cc1ccc(NC(=O)c2cccc(N(C)C)c2)cc1NC(=O)c1ccc(O)cc1` was tested, and the gametocyte viability was 95.9. Work on `Oc1cc(O)cc(/C=C/c2ccc(O)c(O)c2)c1` [Piceatannol] yielded a gametocyte viability of 70.4. For `Cc1ccc(NC(=O)c2ccc(CN3CCN(C)CC3)cc2)cc1Nc1nccc(-c2cccnc2)n1` [Imatinib Mesylate], the gametocyte viability was 108. For `COc1cccc(-c2cc(=O)c3ccccc3o2)c1N`, the gametocyte viability was 97.3 and 93.2. Work on `O=C(O)c1cc(N(Cc2ccccc2O)Cc2cc(O)ccc2O)ccc1O` [Lavendustin A] yielded a gametocyte viability of 98.5. For `CNC(=O)c1cc(Oc2ccc(NC(=O)Nc3ccc(Cl)c(C(F)(F)F)c3)cc2)ccn1` [Sorafenib (Nexavar)], the gametocyte viability was 114. `CC(C)c1cc(/C=C(\C#N)C(=O)NCCCc2ccccc2)cc(C(C)C)c1O` gave a gametocyte viability of 99.4. `COc1cc(C=C(C#N)C(N)=O)cc(CSc2nc3ccccc3s2)c1O` was tested, and the gametocyte viability was 111. Work on `Clc1ccc(Nc2nnc(Cc3ccncc3)c3ccccc23)cc1` [Vatalanib dihydrochloride (PTK787)] yielded a gametocyte viability of 111. In the case of `Fc1cc(-c2cccc3ncc(-c4cnn(C5CCNCC5)c4)nc23)cc(F)c1CN1CCOCC1`, the gametocyte viability is reported as 107. Work on `CCS(=O)(=O)Nc1ccc2[nH]c(O)c(C(=Nc3ccc(CN4CCCCC4)cc3)c3ccccc3)c2c1` [Hesperadin] yielded a gametocyte viability of 110. For `Cc1cc(Nc2nc(N[C@@H](C)c3ncc(F)cn3)ncc2Cl)[nH]n1`, the gametocyte viability was 97.5. Compound `Cc1ccc(-c2nn(C(C)(C)C)c3ncnc(N)c23)cc1` has a gametocyte viability of 103. For `O=c1cc(-c2ccc(O)cc2)oc2cc(O)cc(O)c12` [Apigenin], the gametocyte viability was 101. In the case of `COc1ccc(-c2ccc3c(N4CCOC[C@@H]4C)nc(N4CCOC[C@@H]4C)nc3n2)cc1CO`, the gametocyte viability is reported as 96.5. With `CCOc1ccn(-c2ccc(F)cc2)c(=O)c1C(=O)Nc1ccc(Oc2ccnc(N)c2Cl)c(F)c1` the gametocyte viability was 95.8. For `O=C1NC(=O)/C(=C/c2ccc(-c3ccc(F)cc3O)o2)S1`, the gametocyte viability was 100. Compound `CN(C)C1CCN(C(=O)c2ccc(NC(=O)Nc3ccc(-c4nc(N5CCOCC5)nc(N5CCOCC5)n4)cc3)cc2)CC1` has a gametocyte viability of 102. In the case of `FC(F)(F)c1ccc(/C=C/c2nc(COc3ccc(CCCCn4ccnn4)cc3)co2)cc1` [Mubritinib (TAK 165)], the gametocyte viability is reported as 95.1. `CO[C@H]1C[C@@H]2CC[C@@H](C)[C@@](O)(O2)C(=O)C(=O)N2CCCC[C@H]2C(=O)O[C@H]([C@H](C)C[C@@H]2CC[C@@H](OP(C)(C)=O)[C@H](OC)C2)CC(=O)[C@H](C)/C=C(\C)[C@@H](O)[C@@H](OC)C(=O)[C@H](C)C[C@H](C)/C=C/C=C/C=C/1C` [Deforolimus (Ridaforolimus)] was tested, and the gametocyte viability was 90.2. Compound `Cc1cnc(Nc2ccc(N3CCN(C)CC3)cc2)nc1Nc1cccc(S(=O)(=O)NC(C)(C)C)c1` has a gametocyte viability of 91.9. `O=C(Nc1cccc(Cl)c1)Nc1ncc(CCNc2ncnc3ccsc23)s1` showed a gametocyte viability of 110. `Cc1nc(NC(=O)N2CCC[C@H]2C(N)=O)sc1-c1csc(C(C)(C)C)n1` gave a gametocyte viability of 101. For `C#Cc1cccc(Nc2ncnc3cc(OCCOC)c(OCCOC)cc23)c1` [Erlotinib HCl], the gametocyte viability was 86.2. For `Cc1ccc(Nc2nccc(N(C)c3ccc4c(C)n(C)nc4c3)n2)cc1S(N)(=O)=O` [Pazopanib HCl], the gametocyte viability was 98. Compound `CC(C)(C)Cn1c(N)nc2ccc(-c3[nH]c(C(C)(C)C)nc3-c3ccc(F)cc3)nc21` has a gametocyte viability of 97.8. `N#CC(=Cc1ccc2[nH]ccc2c1)C(N)=C(C#N)C#N` showed a gametocyte viability of 100. With `N#Cc1c(O)c2c(-c3ccc(-c4ccccc4O)cc3)csc2[nH]c1=O` the gametocyte viability was 97.7. For `Cc1ccc(C(=O)Nc2cccc(C(F)(F)F)c2)cc1Nc1nc(-c2cccnc2)nc2c1cnn2C`, the gametocyte viability was 100. With `COc1cc(Nc2ncc(F)c(Nc3ccc4c(n3)NC(=O)C(C)(C)O4)n2)cc(OC)c1OC` [R406(free base)] the gametocyte viability was 96.3. `Oc1cccc(-c2nc(N3CCOCC3)c3oc4ncccc4c3n2)c1` was tested, and the gametocyte viability was 115. `COc1cc(OC)c(/C=C/S(=O)(=O)Cc2ccc(OC)c(NCC(=O)O)c2)c(OC)c1` was tested, and the gametocyte viability was 93.4.
